Results reported in PubChem BioAssay AID1159580 (chemical genetic matrix, 2015).
Out of some 5,500 compounds screened, about 2,000 (36%) were called active. Another 18% or so got no clear call; they are omitted. Rule as the data show it: active = normalized growth mostly below about 0.91 (no sharp cut-off); inconclusive = no clear call, values can overlap the other calls; inactive = mostly above about 0.92. Some of the results follow. Where a SMILES comes first, the peptide text is derived from it.

Test: chemical genetic growth profiling, strain panel (AID 1159580);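 also: tested at 20 µM; growth read once vehicle control cultures reached saturation at 30 °C; 1 = growth at the plate median or of vehicle wells; lower values mean less growth of the strain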
Settings: S. cerevisiae deletion strains, growth OD
[1] = locus YAL013W, strain DEP1, active compounds read low
[2] = locus YGR078C, strain PAC10, active compounds read low
[3] = locus YHR030C, strain SLT2, active compounds read low
[4] = locus YJL095W, strain BCK1, active compounds read low
[5] = locus YMR307W, strain GAS1, active compounds read low
[6] = locus YNL128W, strain TEP1, active compounds read low
[7] = locus YNL153C, strain GIM3, active compounds read low
[8] = locus YHR079C, strain IRE1, active compounds read low
[9] = locus YJR066W, strain TOR1, active compounds read low
[10] = locus YLR113W, strain HOG1, active compounds read low
[11] = locus YNL183C, strain NPR1, active compounds read low
[12] = locus YOR231W, strain MKK1, active compounds read low
[13] = locus YPL256C, strain CLN2, active compounds read low

Measured: normalized growth

Nc1nc2[nH]c(=O)c(=O)[nH]c2c(=O)[nH]1
inactive: [1] 1.01 | locus YBR021W, strain FUR4, active compounds read low 0.971 | locus YBR229C, strain ROT2, active compounds read low 0.998 | locus YCL029C, strain bik1, active compounds read low 1.03 | locus YDL035C, strain GPR1, active compounds read low 1.01 | locus YDL074C, strain BRE1, active compounds read low 1.01 | locus YDL101C, strain DUN1, active compounds read low 1 | locus YDL134C, strain PPH21, active compounds read low 1.02 | locus YDL185W, strain tfp1, active compounds read low 1.01 | locus YDL192W, strain arf1, active compounds read low 0.995 | locus YDR101C, strain arx1, active compounds read low 0.987 | locus YDR162C, strain NBP2, active compounds read low 1.05 | locus YDR318W, strain mcm21, active compounds read low 1.01 | locus YDR388W, active compounds read low 1.01 | locus YDR502C, strain sam2, active compounds read low 1.01 | locus YEL061C, strain CIN8, active compounds read low 1.01 | locus YER110C, active compounds read low 1.01 | locus YER155C, strain BEM2, active compounds read low 1.01 | locus YER167W, strain BCK2, active compounds read low 1.01 | locus YGL078C, strain dbp3, active compounds read low 1.01 | locus YGL086W, strain mad1, active compounds read low 0.978 | locus YGL248W, strain PDE1, active compounds read low 1.01 | [2] 1.01 | locus YGR135W, strain pre9, active compounds read low 1.03 | locus YGR252W, strain gcn5, active compounds read low 1.01 | [3] 1.01 | locus YHR079C, strain IRE1 (second series), active compounds read low 1 | locus YHR094C, strain hxt1, active compounds read low 1.01 | locus YHR129C, strain ARP1, active compounds read low 1.01 | locus YHR200W, strain rpn10, active compounds read low 0.992 | locus YIL066C, strain RNR3, active compounds read low 1.02 | locus YIL073C, strain SPO22, active compounds read low 1.04 | locus YIL125W, strain kgd1, active compounds read low 1.01 | locus YIR030C, strain dcg1, active compounds read low 1.01 | [4] 1.02 | locus YJL134W, strain LCB3, active compounds read low 1.02 | locus YJL168C, strain set2, active compounds read low 1 | locus YJL187C, strain SWE1 (second series), active compounds read low 1.01 | locus YJR043C, strain POL32, active compounds read low 0.996 | locus YKL009W, strain mrt4, active compounds read low 0.998 | locus YKL068W, active compounds read low 1.01 | locus YKL085W, strain MDH1 (second series), active compounds read low 1.02 | locus YKL085W, strain MDH1, active compounds read low 1.02 | locus YKL190W, strain CNB1, active compounds read low 1.01 | locus YKR001C, strain vps1, active compounds read low 1 | locus YLR039C, strain RIC1, active compounds read low 1.03 | locus YLR058C, strain SHM2, active compounds read low 1.01 | locus YLR102C, strain apc9, active compounds read low 1.01 | locus YLR262C, strain YPT6, active compounds read low 1.08 | locus YLR268W, strain sec22, active compounds read low 1.02 | locus YLR330W, strain CHS5, active compounds read low 1.01 | locus YLR342W, strain FKS1 (second series), active compounds read low 0.973 | locus YLR371W, strain rom2, active compounds read low 1.02 | locus YLR418C, strain cdc73, active compounds read low 0.971 | locus YML016C, strain PPZ1, active compounds read low 0.996 | locus YML032C, strain rad52, active compounds read low 1.02 | locus YML124C, strain tub3, active compounds read low 1.01 | locus YMR078C, strain ctf18, active compounds read low 1 | locus YMR223W, strain ubp8, active compounds read low 1.01 | locus YMR263W, strain SAP30, active compounds read low 1.01 | [5] 1.02 | locus YNL067W, strain RPL9B, active compounds read low 1.02 | [6] 1.05 | [7] 1.01 | locus YNL233W, strain BNI4, active compounds read low 1.03 | locus YNL250W, strain rad50, active compounds read low 1.02 | locus YNL271C, strain bni1, active compounds read low 1.01 | locus YNL298W, strain CLA4, active compounds read low 1 | locus YNL307C, strain MCK1, active compounds read low 1 | locus YNR052C, strain pop2, active compounds read low 1.02 | locus YOL006C, strain TOP1, active compounds read low 1.01 | locus YOL012C, strain htz1 1.04 | locus YOL147C, strain pex11, active compounds read low 1 | locus YOR061W, strain CKA2, active compounds read low 1 | locus YOR069W, strain VPS5, active compounds read low 1.01 | locus YOR136W, strain idh2, active compounds read low 1.01 | locus YOR144C, strain elg1, active compounds read low 1 | locus YOR184W, strain ser1, active compounds read low 0.996 | locus YOR316C, strain cot1, active compounds read low 1.01 | locus YPR119W, strain clb2, active compounds read low 1.02 | locus YPR141C, strain kar3, active compounds read low 1.01 | locus YPR163C, strain tif3, active compounds read low 1.02 | locus YPR167C, strain met16, active compounds read low 1.04 | strain wtn01, active compounds read low 1

CC(C)C[C@H](N)C(=O)N[C@@H](C)C(=O)O (H-Leu-Ala-OH)
inactive: [3] 1.01 | [8] 1.01 | [4] 1.02 | [9] 0.975 | [10] 1.02 | [11] 0.954 | [12] 1.03 | [13] 1.02

COc1ccc(C(C)=O)c(O)c1
inactive: [3] 0.966 | [8] 0.965 | [4] 0.968 | [9] 0.905 | [10] 0.96 | [11] 0.892 | [12] 0.968 | [13] 0.957

COc1ccc(C(C)=O)c(OC)c1
inactive: [3] 0.954 | [8] 0.952 | [4] 0.965 | [9] 0.953 | [10] 0.948 | [11] 0.895 | [12] 0.934 | [13] 0.909

COc1cc(C(O)C(=O)O)ccc1O (stereo not given)
inactive: [1] 0.996 | locus YAL040C, strain CLN3, active compounds read low 0.984 | locus YCL061C, strain MRC1 (second series), active compounds read low 0.994 | locus YDR150W, strain NUM1, active compounds read low 0.994 | locus YDR363W, strain ESC2, active compounds read low 1.01 | locus YER002W, strain NOP16, active compounds read low 1.03 | [2] 1 | locus YJR075W, strain HOC1, active compounds read low 0.991 | [5] 0.989 | [6] 0.986 | [7] 1.01 | locus YNL175C, strain NOP13, active compounds read low 0.992 | locus YNL197C, strain WHI3, active compounds read low 1.01 | locus YNL224C, strain SQS1, active compounds read low 1.02 | locus YNL322C, strain KRE1, active compounds read low 0.998 | locus YOR083W, strain WHI5 (second series), active compounds read low 1.01 | locus YPL055C, strain LGE1, active compounds read low 1.01
